We go through 7 molecules from PubChem BioAssay (Tox21).

“And” between values parts separate entries of the source, which are not always exact repeats. Equal values may be shown once. Results filed as inconclusive are left out. Some compounds were tested as several samples or in several runs, with calls that do not always agree. The source made the active and inactive calls. Unless noted, calls follow the shape of the dose curve; as a rule, active = well fitted curve in the direction sought with a large enough effect in the repeat runs; inconclusive = weak or mixed curves; inactive = no such curve, though single readings can be large; an effect the other way counts as inactive or inconclusive.

Assay [1] in a line: qHTS RealTime-Glo MT Cell Viability Assay in HEK293 cells - 0 hour (AID 1224880). Also: top concentration of the series differs between compounds; nearly all actives have a fitted effect of over 45% in size. A digest of the protocol: (§1)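 600 HEK293 cells per well, dispensed already mixed with RealTime-Glo MT reagents. Compound dosing came 5 h later. The same wells were read for luminescence at 0, 8, 16, 24, 32 and 40 h of exposure at 37 C.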
On the technique in general: In qHTS, concentration-response curves come from the screen itself.

Assay [2] can be described thus: A CellTox Green Cytotoxicity Assay to monitor cytotoxicity in HepG2 cells - 0 hour (AID 1224882). Also: nearly all actives have a fitted effect of over 35% in size. A digest of the protocol:
(§2)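 First, HepG2 cells (600/well) mixed with reagent were plated; second, after 5 h at 37 C they received compounds via pintool; third, fluorescence was measured at 0 h through 40 h at 8 h intervals.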

Assay [3] can be described thus: A CellTox Green Cytotoxicity Assay to monitor cytotoxicity in HepG2 cells - 32 hour (AID 1224883). Also: nearly all actives have a fitted effect of over 50% in size. The essentials:
as §2

Assay [4] in a line: A CellTox Green Cytotoxicity Assay to monitor cytotoxicity in HEK293 cells - 8 hour (AID 1224884). Also: nearly all actives have a fitted effect of over 35% in size. A digest of the protocol: (§3)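 Dead-cell fluorescence measured kinetically: asymmetric cyanine dye, HEK293, 600 cells/well, 5 h settle, 23 nL cpd/DMSO, 37 C, reads 0–40 h every 8 h.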
Assay [5] is described as follows: qHTS RealTime-Glo MT Cell Viability Assay in HepG2 cells - 16 hour (AID 1224885). Also: nearly all actives have a fitted effect of over 50% in size. The essentials: (§4)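 HepG2 cells were seeded at 600 cells/well together with NanoLuc luciferase and a cell-permeant prosubstrate, preincubated 5 h at 37 C/5% CO2, then pin-dosed with compounds in DMSO. Nonlytic luminescence from viable cells was read at each time point.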
Assay [6] in a line: qHTS RealTime-Glo MT Cell Viability Assay in HEK293 cells - 24 hour (AID 1224886). Also: nearly all actives have a fitted effect of over 50% in size. Also: potency is read from the fitted curve at half-maximal effect. A digest of the protocol: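 HEK293 cells were seeded at 600 cells/well together with NanoLuc luciferase and cell-permeant prosubstrate, preincubated 5 h at 37 C/5% CO2, then given compound in DMSO by pintool. Luminescence from viable-cell prosubstrate reduction was read repeatedly over 40 h.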

Assay [7] in a line: qHTS RealTime-Glo MT Cell Viability Assay in HEK293 cells - 8 hour (AID 1224887). Also: nearly all actives have a fitted effect of over 50% in size. Also: potency is read from the fitted curve at half-maximal effect. A digest of the protocol: as §1
Assay [8] is described as follows: A CellTox Green Cytotoxicity Assay to monitor cytotoxicity in HEK293 cells - 16 hour (AID 1224888). Also: nearly all actives have a fitted effect of over 35% in size. A digest of the protocol:
as §3

Assay [9] in a line: qHTS RealTime-Glo MT Cell Viability Assay in HepG2 cells - 0 hour (AID 1224889). Also: nearly all actives have a fitted effect of over 50% in size. The essentials:
as §4

The nature of assay [10]: A CellTox Green Cytotoxicity Assay to monitor cytotoxicity in HepG2 cells - 8 hour (AID 1224890). Also: nearly all actives have a fitted effect of over 45% in size. The essentials:
as §2

A short description of assay [11]: qHTS assay to identify small molecule antagonists of the estrogen receptor alpha (ER-alpha) signaling pathway using the BG1 cell line in the presence of 0.1 nM 17-beta-estradiol - cell viability counter screen (AID 1259241). Also: nearly all actives have a fitted effect of over 40% in size. The essentials:
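Cytotoxicity counter-screen: live-cell protease activity measured by fluorescence (30 min reagent step) in the same wells. Cells were VM7Luc4E2 with endogenous ER-alpha and ERE-driven luciferase, treated 22 hr at 37C alongside 0.1 nM 17beta-estradiol final.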

Assay [12] can be described thus: qHTS assay to identify small molecule antagonists of the androgen receptor (AR) signaling pathway using the MDA cell line in the presence of 0.5 nM R1881 - cell viability counter screen (AID 1259242). Also: nearly all actives have a fitted effect of over 45% in size. The essentials: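 qHTS format. MDA-kb2 (MMTV-luc, AR/GR responsive) + cpd + 0.5 nM R1881 final, 16 hr 37C/0% CO2 → CellTiter-Fluor 30 min → fluorescence intensity.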

The target of assay [13] is Estrogen receptor (Homo sapiens) (UniProt P03372). Nature of the assay: qHTS assay to identify small molecule antagonists of the estrogen receptor alpha (ER-alpha) signaling pathway using the BG1 cell line in the presence of 0.1 nM 17-beta-estradiol (AID 1259244). Also: nearly all actives have a fitted effect of over 50% in size. A digest of the protocol: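 Reporter is a stably transfected luciferase under four estrogen responsive elements in VM7Luc4E2 cells expressing native full-length ER-alpha; inhibition of 0.1 nM (final) 17beta-estradiol-driven signal over 22 h is read by luminescence.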

A short description of assay [14]: qHTS assay to identify small molecule HDAC inhibitors (AID 1259364).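 Also: wild-type HCT-116 cells with endogenous class I/II HDAC activity; top concentration of the series differs between compounds; nearly all actives have a fitted effect of over 45% in size.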 The essentials:
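Quantitative high-throughput format: overnight-seeded HCT-116 cells got compounds for 2 hr at 37C; HDAC-Glo I/II reagent added, 30 min RT, luminescence measured.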

A short description of assay [15]: qHTS assay to identify small molecule HDAC inhibitors - cell viability counter screen (AID 1259365). The essentials: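 CellTiter-Glo luminescence (30 min, room temperature) reported viability after a 2 h compound exposure at 37 C. Cells: wild-type HCT-116, 1,500 per well, seeded the night before.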
Assay [16] can be described thus: qHTS assay to identify small molecule agonists of the sonic hedgehog signaling (Shh) pathway - cell viability counter screen (AID 1259366). Also: nearly all actives have a fitted effect of over 50% in size. A digest of the protocol: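 Cytotoxicity counter screen: CellTiter-Fluor reagent added after 23 h compound exposure, then 1 h at 37C and fluorescence read. Cells were 3T3 Gli1-Luc, seeded 2,000 per well and dosed 4 h post-plating.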

A short description of assay [17]: qHTS assay to identify small molecule antagonists of the sonic hedgehog signaling (Shh) pathway - cell viability counter screen (AID 1259367). Also: nearly all actives have a fitted effect of over 55% in size. A digest of the protocol:
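Tox21 library chemicals were tested on a Gli1-Luc NIH/3T3 clone (2,000 cells/well) stimulated by conditioned medium; viability was quantified as fluorescence from CellTiter-Fluor reagent added at 23 hr.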

Assay [18] is described as follows: A CellTox Green Cytotoxicity Assay to monitor cytotoxicity in HEK293 cells - 32 hour (AID 1224881). Also: nearly all actives have a fitted effect of over 40% in size. The essentials:
as §3

Assay [19] in a line: qHTS assay to identify small molecule phospholipidosis (PLD) inducers (AID 1259344; active = well fitted curve in the direction sought with a large enough effect; an effect the other way counts as inactive or inconclusive). The essentials: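 Image-based: LipidTOX Red pit count/intensity per well and per cell; HepG2, 24 h compound at 37 C, PFA fixation, Hoechst counterstain.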
For assay [20], the target named is Androgen receptor (Homo sapiens) (UniProt P10275). Nature of the assay: qHTS assay to identify small molecule antagonists of the androgen receptor (AR) signaling pathway using the MDA cell line in the presence of 0.5 nM R1881 (AID 1259243). Also: nearly all actives have a fitted effect of over 50% in size. The essentials:
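Antagonist mode quantitative HTS in MDA-kb2 MMTV-luciferase cells, agonist R1881 at 0.5 nM final, 16 hr exposure at 37C and 0% CO2, luminescent detection.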

Sequence of Estrogen receptor (Homo sapiens) (P03372 whole entry, looked up): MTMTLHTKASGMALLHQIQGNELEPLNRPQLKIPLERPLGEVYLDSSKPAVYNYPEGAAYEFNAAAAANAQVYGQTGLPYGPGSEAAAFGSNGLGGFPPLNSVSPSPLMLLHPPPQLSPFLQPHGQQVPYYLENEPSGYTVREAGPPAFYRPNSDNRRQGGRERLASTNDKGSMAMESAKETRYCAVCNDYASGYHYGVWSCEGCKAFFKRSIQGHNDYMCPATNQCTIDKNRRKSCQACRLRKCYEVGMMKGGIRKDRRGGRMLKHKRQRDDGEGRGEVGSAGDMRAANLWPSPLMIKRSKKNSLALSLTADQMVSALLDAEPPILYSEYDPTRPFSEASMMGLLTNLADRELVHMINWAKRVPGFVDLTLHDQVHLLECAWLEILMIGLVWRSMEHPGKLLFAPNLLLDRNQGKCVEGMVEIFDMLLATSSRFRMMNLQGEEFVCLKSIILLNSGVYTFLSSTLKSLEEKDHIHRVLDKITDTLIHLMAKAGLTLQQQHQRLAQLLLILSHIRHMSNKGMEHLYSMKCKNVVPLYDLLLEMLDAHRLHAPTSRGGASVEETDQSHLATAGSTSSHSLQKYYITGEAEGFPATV
Sequence of Androgen receptor (Homo sapiens) (P10275 whole entry, looked up): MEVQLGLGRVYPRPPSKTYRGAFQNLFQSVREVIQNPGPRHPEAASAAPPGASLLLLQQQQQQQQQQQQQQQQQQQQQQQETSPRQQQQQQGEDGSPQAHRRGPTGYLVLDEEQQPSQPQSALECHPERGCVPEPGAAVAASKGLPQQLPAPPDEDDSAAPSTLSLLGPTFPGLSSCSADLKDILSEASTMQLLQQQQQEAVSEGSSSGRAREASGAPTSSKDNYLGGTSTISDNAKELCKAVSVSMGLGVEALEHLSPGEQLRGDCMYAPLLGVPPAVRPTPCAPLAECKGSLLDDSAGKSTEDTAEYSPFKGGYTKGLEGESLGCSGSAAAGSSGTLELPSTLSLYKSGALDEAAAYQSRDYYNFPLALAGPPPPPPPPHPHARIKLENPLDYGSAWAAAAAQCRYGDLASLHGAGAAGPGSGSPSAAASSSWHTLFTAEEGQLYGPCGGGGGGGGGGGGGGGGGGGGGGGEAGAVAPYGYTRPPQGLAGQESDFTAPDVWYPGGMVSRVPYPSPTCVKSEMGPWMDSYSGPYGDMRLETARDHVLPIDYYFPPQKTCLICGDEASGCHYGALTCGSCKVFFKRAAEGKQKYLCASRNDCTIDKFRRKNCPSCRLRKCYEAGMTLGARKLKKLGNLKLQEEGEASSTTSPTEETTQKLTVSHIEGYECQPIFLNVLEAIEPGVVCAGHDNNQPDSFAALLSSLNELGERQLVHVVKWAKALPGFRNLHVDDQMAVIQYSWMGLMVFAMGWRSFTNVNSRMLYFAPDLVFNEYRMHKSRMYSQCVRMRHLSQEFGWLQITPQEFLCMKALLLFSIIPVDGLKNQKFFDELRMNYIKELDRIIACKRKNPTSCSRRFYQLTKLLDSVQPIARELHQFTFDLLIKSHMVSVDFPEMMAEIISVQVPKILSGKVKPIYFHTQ

Take `NCc1cccc(CN)c1`: the Potency result in assay [1], in assay [2], in [3], in assay [4], in assay [5] and in [6] was “inactive” in each case. For the same molecule, the Potency result in [7], in assay [8], in [9], in [10], in [11] and in assay [12] was “inactive” each time. In addition, the Potency result in assay [13], in assay [14], in assay [16] and in assay [17] was “inactive” in each case. In addition, in assay [15], the call was inactive.
For `CCOC(=O)[C@H](CCc1ccccc1)N[C@@H](C)C(=O)N1Cc2ccccc2C[C@H]1C(=O)O`, the Potency result in assay [1], in assay [18], in [2], in assay [3], in [6] and in assay [7] was “inactive” throughout. Besides, the Potency entry in [8], in assay [9], in [10], in assay [11], in [12] and in assay [13] was “inactive” each time. For the same molecule, the Potency result in assay [14] and in assay [16] was “inactive” each time. Besides, the call in assay [19] and in assay [15] was inactive.
Take `O=C1N=C(O)CN1/N=C/c1ccc(-c2ccc([N+](=O)[O-])cc2)o1`: the Potency result in [1], in assay [18], in [2], in assay [3], in assay [6] and in assay [7] was “inactive” in each case. Besides, the Potency result in assay [8], in assay [9], in assay [10] and in [14] was “inactive” in each case. The molecule was called inactive in assay [19] and in [15].
As for `CC(C)(CO)COC(=O)C(C)(C)CO`, the Potency result in assay [1], in assay [18], in assay [2], in [3], in assay [6] and in [7] was “inactive” in each case. Further, the Potency entry in assay [8], in assay [9], in [10], in [11], in [12] and in [13] was “inactive” in each case. Moreover, the Potency result in [14], in [16] and in assay [17] was “inactive” each time. Moreover, the outcome in assay [20] and in assay [15] was inactive.
For `C=C(C#N)C(=O)OCC`, the Potency entry in [1], in assay [18], in assay [2], in assay [3], in assay [5] and in assay [6] was “inactive” throughout. For the same molecule, the Potency result in assay [7], in assay [8], in assay [9], in assay [10], in assay [11] and in [12] was “inactive” in each case. For the same molecule, the Potency entry in [14], in [16] and in assay [17] was “inactive” throughout. Moreover, the molecule was classed as inactive in assay [15].
Turning to `CCCCCCCCCCCCOCC1CO1` (configuration not stated), the Potency result in assay [1], in assay [18], in assay [2], in assay [3], in assay [5] and in [6] was “inactive” each time. For the same molecule, the Potency result in assay [7], in assay [8], in assay [9], in assay [10], in assay [11] and in assay [12] was “inactive” each time. Further, the Potency result in [13], in assay [14], in assay [16] and in [17] was “inactive” each time. In addition, the molecule was classed as inactive in [15].
On to `CCC(C)C=O` (configuration not stated), for which the Potency entry in assay [1], in assay [18], in assay [2], in assay [3], in assay [5] and in assay [8] was “inactive” in each case. Further, the Potency entry in [9], in [10], in assay [11], in assay [12], in [13] and in assay [14] was “inactive” throughout. Further, the Potency result in assay [16] and in [17] was “inactive” throughout. In addition, the Potency entry is “inactive and 3.89 µM (active)” in [6]; “inactive and 13.8 µM (active)” in [7]. For the same molecule, in [15], the outcome was inactive.
